The results in this text go back to PubChem BioAssay AID488969 (Vanderbilt High Throughput Screening Facility, 2010).

In all, about 110,000 compounds were measured (“z-score”: median about -0.1, highest 2% from about 2 on). This excerpt belongs to a sample that is enriched for the highest values. Active and inactive are the calls of the source.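 The calls were made as follows: active = z-score in the third read window above 3 or below -3; inactive = the rest.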

The target of this test is Metabotropic glutamate receptor 8 (Rattus norvegicus) (UniProt P70579). Put plainly: mGluR8 Gi/Go-coupled signaling modulation – cell-based, rat, thallium flux, HTS, primary screen (AID 488969). As to conditions: HEK293 rat mGluR8, GIRK (G protein-gated inwardly rectifying potassium channel) thallium flux, FluoZin2; at 10 µM; stronger effect = higher value; submaximal glutamate (EC20) added with thallium.
Metabotropic glutamate receptor 8 (Rattus norvegicus), sequence (P70579 whole entry, looked up): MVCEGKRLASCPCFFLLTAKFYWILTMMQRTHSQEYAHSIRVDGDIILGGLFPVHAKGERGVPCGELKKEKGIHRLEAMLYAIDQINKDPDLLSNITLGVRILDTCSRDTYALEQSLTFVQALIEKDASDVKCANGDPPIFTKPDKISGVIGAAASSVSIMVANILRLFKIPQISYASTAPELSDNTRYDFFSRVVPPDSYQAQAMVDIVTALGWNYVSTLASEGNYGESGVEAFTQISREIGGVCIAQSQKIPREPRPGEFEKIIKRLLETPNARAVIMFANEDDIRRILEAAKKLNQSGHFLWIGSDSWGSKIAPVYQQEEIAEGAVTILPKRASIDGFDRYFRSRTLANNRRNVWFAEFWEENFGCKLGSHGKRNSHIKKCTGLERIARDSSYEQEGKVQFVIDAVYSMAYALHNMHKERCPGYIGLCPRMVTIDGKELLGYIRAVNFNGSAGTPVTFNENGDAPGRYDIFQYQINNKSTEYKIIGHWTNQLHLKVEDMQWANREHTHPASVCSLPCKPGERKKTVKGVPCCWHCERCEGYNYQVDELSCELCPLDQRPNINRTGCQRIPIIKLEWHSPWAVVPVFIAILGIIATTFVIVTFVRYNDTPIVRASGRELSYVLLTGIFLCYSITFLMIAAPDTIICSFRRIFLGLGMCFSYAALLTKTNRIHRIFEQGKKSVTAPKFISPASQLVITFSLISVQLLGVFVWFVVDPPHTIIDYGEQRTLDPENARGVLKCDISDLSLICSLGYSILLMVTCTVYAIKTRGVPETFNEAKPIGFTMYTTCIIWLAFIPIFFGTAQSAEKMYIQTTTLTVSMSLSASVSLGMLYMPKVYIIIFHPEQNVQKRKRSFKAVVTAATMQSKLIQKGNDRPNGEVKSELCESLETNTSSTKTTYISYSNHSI
On to `COc1cc(SC#N)ccc1N=Cc1c(C)[nH]n(-c2cccc3ccccc23)c1=O`, for which the z-score is -0.32.

Molecule `COc1cccc(OC)c1C(=O)NC(=S)N1CCN(c2ccc(C(F)(F)F)cc2[N+](=O)[O-])CC1` returned a z-score of 0.046.

The molecule `Cc1ccc(C(=O)NC(C)c2ccc(F)cc2)cc1` (stereo not given) yielded a z-score of -0.249.

For the molecule `COc1cccc(-c2ccc(=O)n(CC(=O)Nc3cc4c(cc3NC(C)=O)OCCO4)n2)c1`, the z-score is 2.05.

`CCOc1ccccc1Oc1c(C)oc2c(CN3CCN(CCO)CC3)c(O)ccc2c1=O` registered a z-score of -0.395.

For `Clc1ccc(C(c2ccccc2)N2CCNCC2)cc1` (stereo not given), the z-score amounted to 2.16.

`CC(/C=N/NC(=O)c1cc(-c2ccccc2)nc2ccccc12)=C\c1ccco1` yielded a z-score of -0.0414.

`CCc1cc2c(N=Nc3c(O)[nH]c4ccccc34)ncnc2s1` had a z-score of -0.149.

The molecule `FC(F)(F)c1cccc(NC(=S)NCc2ccccn2)c1` registered a z-score of 0.164.

Consider `Cc1cc(C)nc(Sc2ccc(/C=C(\C#N)C(=O)Nc3ccccc3)o2)n1`, for which the z-score was -0.125.

In the case of `CCOC(=O)C1=C(Nc2ccccc2)CC(C)(O)C(C(=O)OCC)C1c1ccc(Cl)cc1` (stereo not given), the z-score amounted to -0.445.

Molecule `Cc1cccc(NC(=O)c2cc(Cl)nc3ccccc23)c1` had a z-score of -0.228.

Molecule `CC(C)(C)c1ccc(OCc2ccc(C(=O)N/N=C3\CC4CC=CC34)cc2)cc1` (stereo not given) registered a z-score of -0.0236.

`O=C(Nc1ccncc1)c1ccc2c(c1)C(=O)N(CC1CCCO1)C2=O` (stereo not given) showed a z-score of -0.193.

In turn, `CN1CCN(S(=O)(=O)c2cccc(S(=O)(=O)c3ccc(Cl)cc3)c2)CC1` displayed a z-score of 0.2.

As for `Cc1nc(NC(=O)CSc2ccc(-c3nc4ccccc4[nH]3)cn2)sc1C`, the z-score is -0.0534.

With `CN1CCN(C(=O)c2sc(=S)n(-c3ccccc3)c2N)CC1`, the z-score was 11.1 (active).

The molecule `O=C(Nc1cccc(Cl)c1)N(Cc1nc2ccccc2c(=O)[nH]1)C1CCCC1` showed a z-score of -0.529.

In the case of `CC(c1ccco1)N(C(=O)c1ccccc1NS(=O)(=O)c1ccc(Cl)cc1)c1ccccn1` (stereo not given), the z-score was -0.362.

Molecule `Cc1nnc(SCC(=O)N2c3ccccc3C(C)(c3ccccc3)CC2(C)C)s1` (stereo not given) came in with a z-score of 0.611.

In turn, `COc1ccc(N2CCSC2C(=O)NN)cc1` (stereo not given) came in with a z-score of 2.09.

For the molecule `CC(C)C[C@H](NC(=O)NCCc1ccc(Cl)cc1)C(=O)O`, the z-score came out at 2.58.

In the case of `Cc1nc2ccccn2c1C(=O)NN=C1C2CC3CC(C2)CC1C3`, the z-score was -0.259.

With `O=C(NCc1ccccc1Cl)c1ccccc1Oc1ccccc1`, the z-score is -0.412.

The molecule `COc1ccc(S(=O)(=O)N[C@@H](Cc2ccc(Cl)cc2)C(=O)N2CC[C@@]3(O)CCCC[C@H]3C2)cc1` returned a z-score of -0.0964.

On to `CCNC(=S)N/N=C1\CCCCc2ccccc21`, for which the z-score was 1.57.

The molecule `Cc1cccc(C(=O)Nc2nnc(SCC(=O)Nc3ccc4c(c3)oc3ccccc34)s2)c1` returned a z-score of -0.242.

Regarding `COC(=O)c1ccc(/C=N/NC(=O)CC(=O)NC(C)C)cc1`, the z-score came to -0.108.

As to `COc1ccc(C(=O)NNC(=O)CN2CCC(n3nnc4cc(F)ccc43)CC2)cc1`, the z-score was determined as -0.223.

`COC(=O)c1c(C)[nH]c(C(=O)CSc2ncnc3sc(-c4ccccc4)cc23)c1C` gave a z-score of 1.11.

`CC(=O)c1ccc(NC(=O)CSc2ccc(-c3ccc4c(c3)OCO4)nn2)cc1` came in with a z-score of -0.125.

`CC(C)(CO)Nc1nc(N2CCCC2)nc(N2CCCC2)n1` registered a z-score of 2.09.

Molecule `Cc1ccc(S(=O)(=O)N2CC(O)CC2C(=O)Nc2ccc3c(c2)CCC3)cc1` (stereo not given) returned a z-score of 2.07.

Take `Cn1ncc(C#N)c1NC(=O)c1cc(-c2ccccc2Cl)on1`: the z-score was 0.559.

In turn, `COP(=O)(OC)c1nc(-c2cccc3ccccc23)oc1NCc1ccccc1` registered a z-score of -0.666.

In turn, `OCCCCNCc1ccc(OCc2ccccc2Cl)cc1` came in with a z-score of 2.17.

`c1ccc2c(-c3nnc4n3CCCCC4)cc(-c3ccncc3)nc2c1` displayed a z-score of 0.284.

Regarding `CCOC(=O)Cc1csc(NC(=O)CSc2nc3sc(C(=O)O)c(C)c3c(=O)[nH]2)n1`, the z-score came out at 0.0555.

`CCCn1nnc(NC(=O)COc2cc(C)ccc2C(C)C)n1` yielded a z-score of 2.14.

Regarding `COc1cc(/C=C(\C#N)c2nc(-c3cc4ccccc4oc3=O)cs2)ccc1O`, the z-score was -2.33.

Regarding `Cc1cc(NC(=O)c2ccc3c(c2)C(=O)N(C2CCCCC2)C3=O)no1`, the z-score was 0.19.

Regarding `C/C(=N\OC(=O)c1ccc(Cl)cc1)c1nccs1`, the z-score is -0.0963.

Consider `CSCSC1=C(C#N)C(c2ccc(Cl)cc2)C(C(C)=O)=C(C)N1` (stereo not given), for which the z-score was 3.87 (active).

In turn, `CCOC(=O)/C(C#N)=C/NC(=O)NC(C)(C)C` yielded a z-score of 0.141.

For the molecule `COCCN(C(=O)Cc1cccs1)C(C(=O)NCc1ccc(OC)cc1)c1ccccc1` (stereo not given), the z-score was 3.95 (active).

As for `CC1(C)CC(CC(=O)Nc2ccccc2[N+](=O)[O-])C(=O)O1` (stereo not given), the z-score is -0.0252.

On to `Cc1ccsc1/C=C1/SC(N2CC(C)OC(C)C2)=NC1=O` (stereo not given), for which the z-score is -0.238.

The molecule `CCOC(=O)Cn1c(=O)oc2cc(S(=O)(=O)Nc3c(C)cc(C)cc3C)ccc21` had a z-score of -0.223.

`CCCCC1=C([O-])C2N=CC=CC2=[N+](c2ccccn2)C1=O` (stereo not given): the z-score stood at -0.104.

On to `CCN=c1sc2ccccc2n1CC(O)COc1ccccc1` (stereo not given), for which the z-score stood at 0.979.

With `COc1ccc(S(=O)(=O)N(C)CC(=O)NCc2ccco2)cc1`, the z-score was found to be -0.29.

As to `C/C(=N\NC(=O)COc1ccc(C)cc1C(C)C)c1ccc(-n2ccnc2)cc1`, the z-score was found to be 2.53.

For the molecule `CCOC(=O)C1CCN(C(=O)CN(c2ccc(OC)cc2)S(=O)(=O)c2c(C)nn(C)c2C)CC1`, the z-score is -0.304.

On to `CC1CCN(C(=S)Nc2ccc(SC(F)F)cc2)CC1`, for which the z-score stood at 0.000321.

`Cc1c(NC(=O)c2cc(-n3cnnc3)ccc2Cl)cccc1-c1nc2ccccc2o1` yielded a z-score of -0.115.
